# Measured values reported in PubChem BioAssay (EPA / NIEHS).
# Inconclusive results are not listed. The source made the active and inactive calls. The calls were made as follows: active = hit-call score of the fitted dose curve at least 0.9, where 1 is the maximum; inconclusive = response in the unintended direction; inactive = score below 0.9.
# What was measured:
# [1] = target: human CYP2C9, CYP2C9 (gene 1559) (UniProt P11712); test: NVS_ADME_hCYP2C9: NovaScreen (NVS) CYP450-related Enzyme Activity (ADME) Assay for human CYP2C9 (AID 2283108)
# human CYP2C9, CYP2C9 (gene 1559), sequence (P11712 whole entry, looked up): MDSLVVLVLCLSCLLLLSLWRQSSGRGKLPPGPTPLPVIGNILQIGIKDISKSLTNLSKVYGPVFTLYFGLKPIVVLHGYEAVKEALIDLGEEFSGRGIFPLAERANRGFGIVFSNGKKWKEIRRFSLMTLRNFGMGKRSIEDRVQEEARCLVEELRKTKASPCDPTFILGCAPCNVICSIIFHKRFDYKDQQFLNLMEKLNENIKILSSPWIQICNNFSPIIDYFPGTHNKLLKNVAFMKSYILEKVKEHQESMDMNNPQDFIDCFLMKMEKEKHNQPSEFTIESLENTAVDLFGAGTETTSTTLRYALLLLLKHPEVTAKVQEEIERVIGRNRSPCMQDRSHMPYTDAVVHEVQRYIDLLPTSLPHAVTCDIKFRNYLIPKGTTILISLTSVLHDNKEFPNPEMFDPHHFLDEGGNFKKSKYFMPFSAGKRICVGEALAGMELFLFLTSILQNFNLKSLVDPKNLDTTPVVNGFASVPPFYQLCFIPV
# Method in brief: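 Recombinant human CYP2C9 expressed in SF9 cells, fluorogenic substrate, fluorescence read 0.75 h after dosing. Chemicals first run in duplicate at 10 uM, with actives followed in concentration series; loss of signal versus acetonitrile baseline.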
# [2] = target: Cytochrome P450 3A4 (Homo sapiens) (UniProt P08684); test: NVS_ADME_hCYP3A4: NovaScreen (NVS) CYP450-related Enzyme Activity (ADME) Assay for human CYP3A4 (AID 2283110)
# Cytochrome P450 3A4 (Homo sapiens), sequence (P08684 whole entry, looked up): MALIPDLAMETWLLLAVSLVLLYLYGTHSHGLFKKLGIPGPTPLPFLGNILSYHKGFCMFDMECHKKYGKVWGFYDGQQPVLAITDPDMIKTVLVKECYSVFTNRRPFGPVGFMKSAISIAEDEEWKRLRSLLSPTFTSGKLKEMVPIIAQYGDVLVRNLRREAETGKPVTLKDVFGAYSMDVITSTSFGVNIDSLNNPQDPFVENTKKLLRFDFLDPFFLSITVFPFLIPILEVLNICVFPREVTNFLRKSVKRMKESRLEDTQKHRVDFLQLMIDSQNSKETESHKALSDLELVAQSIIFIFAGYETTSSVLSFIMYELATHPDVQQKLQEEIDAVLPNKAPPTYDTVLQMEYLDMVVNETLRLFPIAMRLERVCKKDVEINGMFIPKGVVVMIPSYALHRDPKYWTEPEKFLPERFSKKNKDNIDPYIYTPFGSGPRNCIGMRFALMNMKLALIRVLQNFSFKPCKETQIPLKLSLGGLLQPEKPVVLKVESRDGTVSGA
# Method in brief: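 Recombinant CYP3A4 from insect cells, fluorescence enzyme read-out, 0.33 h after chemical addition. Acetonitrile = negative control/baseline. Primary HTS: 10 uM in duplicate; actives re-tested in concentration series.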
# [3] = target: Cytochrome P450 2C19 (Homo sapiens) (UniProt P33261); test: NVS_ADME_hCYP2C19: NovaScreen (NVS) CYP450-related Enzyme Activity (ADME) Assay for human CYP2C19 (AID 2283113);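 as to AC50: potency for inhibition seen as loss of fluorescent signal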
# Method in brief: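 Cell-free recombinant human CYP2C19 from insect cells, fluorescent substrate; activity read by fluorescence intensity 1 h after dosing. Primary screen in duplicate at 10 uM; actives retested in concentration series. Signal loss versus acetonitrile negative control.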
# [4] = target: human Beta-secretase (BACE), BACE1 (gene 23621) (UniProt P56817); test: NVS_ENZ_hBACE: NovaScreen (NVS) Enzymatic Assay for human Beta-secretase (BACE) (AID 2283140);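 also: hits are inhibitors that reduce fluorescent substrate signal versus DMSO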
# human Beta-secretase (BACE), BACE1 (gene 23621), sequence (P56817 whole entry, looked up): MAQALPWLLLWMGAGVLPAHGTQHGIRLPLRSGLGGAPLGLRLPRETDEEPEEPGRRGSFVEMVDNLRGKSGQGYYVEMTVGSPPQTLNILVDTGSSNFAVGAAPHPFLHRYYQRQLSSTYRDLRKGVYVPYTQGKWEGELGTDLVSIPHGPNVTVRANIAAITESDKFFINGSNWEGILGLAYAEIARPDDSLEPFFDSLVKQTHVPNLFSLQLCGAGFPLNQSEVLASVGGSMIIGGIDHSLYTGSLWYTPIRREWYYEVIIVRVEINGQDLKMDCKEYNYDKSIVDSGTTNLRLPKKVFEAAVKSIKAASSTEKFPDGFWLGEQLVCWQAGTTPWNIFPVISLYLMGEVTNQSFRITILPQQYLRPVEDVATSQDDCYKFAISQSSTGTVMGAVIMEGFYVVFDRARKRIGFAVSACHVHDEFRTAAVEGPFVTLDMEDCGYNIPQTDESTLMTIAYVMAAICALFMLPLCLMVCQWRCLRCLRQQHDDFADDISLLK
# Method in brief: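 Fluorescence intensity read-out of protease activity defines this endpoint; signal loss relative to DMSO baseline marks inhibition. Recombinant enzyme from SF9 cells, cell-free format, 1 h exposure. Single-concentration duplicate screen (25 uM) precedes concentration-series follow-up.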
# [5] = target: human Dual Specificity Protein Phosphatase 3 (DUSP3), DUSP3 (gene 1845) (UniProt P51452); test: NVS_ENZ_hDUSP3: NovaScreen (NVS) Enzymatic Assay for human Dual Specificity Protein Phosphatase 3 (DUSP3) (AID 2283152);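 also: phosphatase activity of recombinant human DUSP3 on a fluorogenic substrate without cells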
# human Dual Specificity Protein Phosphatase 3 (DUSP3), DUSP3 (gene 1845), sequence (P51452 whole entry, looked up): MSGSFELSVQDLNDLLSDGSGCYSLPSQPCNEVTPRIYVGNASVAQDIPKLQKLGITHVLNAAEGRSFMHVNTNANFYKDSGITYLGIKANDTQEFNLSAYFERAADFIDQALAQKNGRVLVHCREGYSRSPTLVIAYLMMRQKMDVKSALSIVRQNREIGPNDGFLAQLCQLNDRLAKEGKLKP
# Method in brief: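 Cell-free fluorescence-intensity enzyme activity assay with recombinant protein and substrate; loss of signal fitted relative to DMSO baseline. Primary screen in duplicate at 25 uM, actives then run in concentration series; measured 0 h after dosing.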
# [6] = target: human Esterase Plasma (ES), BCHE (gene 590) (UniProt P06276); test: NVS_ENZ_hES: NovaScreen (NVS) Enzymatic Assay for human Esterase Plasma (ES) (AID 2283157)
# human Esterase Plasma (ES), BCHE (gene 590), sequence (P06276 whole entry, looked up): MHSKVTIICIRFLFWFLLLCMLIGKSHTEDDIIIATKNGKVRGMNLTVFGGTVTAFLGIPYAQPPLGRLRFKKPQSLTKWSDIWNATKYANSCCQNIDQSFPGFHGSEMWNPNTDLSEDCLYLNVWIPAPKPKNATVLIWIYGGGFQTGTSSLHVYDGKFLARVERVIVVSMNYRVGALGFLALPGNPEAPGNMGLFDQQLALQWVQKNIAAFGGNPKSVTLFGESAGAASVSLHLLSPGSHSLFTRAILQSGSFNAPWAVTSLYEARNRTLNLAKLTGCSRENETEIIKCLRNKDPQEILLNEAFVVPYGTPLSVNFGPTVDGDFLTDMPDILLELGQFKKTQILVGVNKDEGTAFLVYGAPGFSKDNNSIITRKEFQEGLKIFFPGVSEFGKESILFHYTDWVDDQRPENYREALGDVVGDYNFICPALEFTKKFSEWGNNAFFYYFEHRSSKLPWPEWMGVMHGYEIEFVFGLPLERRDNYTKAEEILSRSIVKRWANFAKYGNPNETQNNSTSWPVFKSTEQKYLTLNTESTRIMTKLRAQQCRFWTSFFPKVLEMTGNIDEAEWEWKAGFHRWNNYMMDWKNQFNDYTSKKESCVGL
# Method in brief: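 Human plasma-derived enzyme, cell-free, colorimetric readout at 0.25 h. Primary screen 25 uM in duplicate; hits (e.g. ≥30% inhibition) rerun singleton up to 50 uM. DMSO = negative control/baseline.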
# [7] = target: human CYP2D6, CYP2D6 (gene 1565) (UniProt P10635); test: NVS_ADME_hCYP2D6: NovaScreen (NVS) CYP450-related Enzyme Activity (ADME) Assay for human CYP2D6 (AID 2283107)
# human CYP2D6, CYP2D6 (gene 1565), sequence (P10635 whole entry, looked up): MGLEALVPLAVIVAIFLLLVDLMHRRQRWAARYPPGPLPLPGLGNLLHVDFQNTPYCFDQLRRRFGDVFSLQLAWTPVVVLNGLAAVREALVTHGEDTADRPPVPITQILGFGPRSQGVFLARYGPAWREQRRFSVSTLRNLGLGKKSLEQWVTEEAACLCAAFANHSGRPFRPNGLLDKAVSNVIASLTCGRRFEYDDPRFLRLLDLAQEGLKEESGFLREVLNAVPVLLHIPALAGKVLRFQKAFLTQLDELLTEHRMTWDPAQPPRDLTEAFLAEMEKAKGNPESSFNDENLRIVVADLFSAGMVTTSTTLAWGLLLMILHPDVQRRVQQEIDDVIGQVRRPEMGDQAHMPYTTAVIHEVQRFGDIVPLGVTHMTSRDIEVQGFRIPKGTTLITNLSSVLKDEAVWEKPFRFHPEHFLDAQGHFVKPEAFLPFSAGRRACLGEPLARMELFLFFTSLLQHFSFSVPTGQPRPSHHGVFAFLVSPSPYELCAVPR
# Method in brief: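 Cell-free assay using recombinant human CYP2D6 expressed in insect cells, with a fluorogenic substrate read after 1 h. Primary screen in duplicate at 10 uM; actives followed up in concentration series. Loss of signal fitted relative to acetonitrile.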
# [8] = target: human Caspase 5 (CASP5), CASP5 (gene 838) (UniProt P51878); test: NVS_ENZ_hCASP5: NovaScreen (NVS) Enzymatic Assay for human Caspase 5 (CASP5) (AID 2283137)
# human Caspase 5 (CASP5), CASP5 (gene 838), sequence (P51878 whole entry, looked up): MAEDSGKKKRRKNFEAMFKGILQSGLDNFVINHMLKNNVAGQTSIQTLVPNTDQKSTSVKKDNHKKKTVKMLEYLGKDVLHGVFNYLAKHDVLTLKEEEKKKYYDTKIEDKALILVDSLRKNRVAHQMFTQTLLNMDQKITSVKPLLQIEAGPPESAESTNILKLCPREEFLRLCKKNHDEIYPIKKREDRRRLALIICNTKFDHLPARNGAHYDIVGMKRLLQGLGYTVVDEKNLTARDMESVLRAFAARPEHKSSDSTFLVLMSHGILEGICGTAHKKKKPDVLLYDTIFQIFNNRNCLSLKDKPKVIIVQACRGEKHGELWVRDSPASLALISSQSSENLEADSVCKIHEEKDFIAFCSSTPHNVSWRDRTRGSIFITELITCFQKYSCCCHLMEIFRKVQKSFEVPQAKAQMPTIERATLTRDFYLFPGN
# Method in brief: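 Chemicals were first tested in duplicate at 25 uM against recombinant caspase 5 from E. coli. Activity was read by fluorescence intensity 2 hours after dosing. Those passing a preset inhibition threshold were retested in singleton concentration-response up to 50 uM.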
# [9] = target: human Caspase 4 (CASP4), CASP4 (gene 837) (UniProt P49662); test: NVS_ENZ_hCASP4: NovaScreen (NVS) Enzymatic Assay for human Caspase 4 (CASP4) (AID 2283143)
# human Caspase 4 (CASP4), CASP4 (gene 837), sequence (P49662 whole entry, looked up): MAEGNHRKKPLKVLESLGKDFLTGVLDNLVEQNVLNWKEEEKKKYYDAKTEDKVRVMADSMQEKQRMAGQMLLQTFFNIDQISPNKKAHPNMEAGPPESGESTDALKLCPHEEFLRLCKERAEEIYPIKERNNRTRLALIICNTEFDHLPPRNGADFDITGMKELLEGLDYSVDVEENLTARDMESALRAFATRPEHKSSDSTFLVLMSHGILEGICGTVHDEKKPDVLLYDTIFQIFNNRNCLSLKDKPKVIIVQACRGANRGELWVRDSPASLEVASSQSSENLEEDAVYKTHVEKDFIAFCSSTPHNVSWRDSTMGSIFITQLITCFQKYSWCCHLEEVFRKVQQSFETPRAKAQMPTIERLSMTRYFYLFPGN
# Method in brief: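 Compounds were first tested in duplicate at 25 uM, and hits were titrated singly to a 50 uM maximum. Recombinant protease from E. coli was read by fluorescence 2 h post-dose, and activity loss was fitted against the DMSO baseline.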
# [10] = target: human Elastase, ELANE (gene 1991) (UniProt P08246); test: NVS_ENZ_hElastase: NovaScreen (NVS) Enzymatic Assay for human Elastase (AID 2283153)
# human Elastase, ELANE (gene 1991), sequence (P08246 whole entry, looked up): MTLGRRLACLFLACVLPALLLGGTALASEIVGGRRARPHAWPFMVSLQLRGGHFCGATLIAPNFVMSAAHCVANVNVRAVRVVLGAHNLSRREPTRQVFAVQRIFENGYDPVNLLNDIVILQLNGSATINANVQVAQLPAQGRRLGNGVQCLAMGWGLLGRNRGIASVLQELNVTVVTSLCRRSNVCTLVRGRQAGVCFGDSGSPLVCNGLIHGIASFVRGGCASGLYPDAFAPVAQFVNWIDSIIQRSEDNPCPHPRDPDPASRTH
# Method in brief: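 Concentration-response to 50 uM max, run singly for chemicals passing a threshold (e.g., 30% inhibition) in a duplicate 25 uM single-point screen. Neutrophil-derived human elastase, absorbance read-out of enzyme activity at 1.5 h; DMSO baseline.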
# [11] = target: human AKT serine/threonine Kinase 1 (AKT1), AKT1 (gene 207) (UniProt P31749); test: NVS_ENZ_hAKT1: NovaScreen (NVS) Enzymatic Assay for human AKT serine/threonine Kinase 1 (AKT1) (AID 2283138)
# human AKT serine/threonine Kinase 1 (AKT1), AKT1 (gene 207), sequence (P31749 whole entry, looked up): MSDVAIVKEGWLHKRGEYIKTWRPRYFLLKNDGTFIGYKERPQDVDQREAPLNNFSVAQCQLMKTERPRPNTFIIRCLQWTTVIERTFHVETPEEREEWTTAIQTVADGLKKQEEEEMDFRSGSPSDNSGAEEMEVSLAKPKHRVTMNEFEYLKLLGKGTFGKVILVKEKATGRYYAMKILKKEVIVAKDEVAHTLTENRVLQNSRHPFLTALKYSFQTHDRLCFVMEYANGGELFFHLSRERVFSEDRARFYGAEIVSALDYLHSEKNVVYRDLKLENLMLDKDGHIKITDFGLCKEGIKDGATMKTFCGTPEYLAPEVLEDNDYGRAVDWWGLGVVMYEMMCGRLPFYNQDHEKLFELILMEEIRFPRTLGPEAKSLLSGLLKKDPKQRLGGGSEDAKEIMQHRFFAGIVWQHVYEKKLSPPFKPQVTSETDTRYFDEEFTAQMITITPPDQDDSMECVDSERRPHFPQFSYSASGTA
# Method in brief: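 Compounds were first tested in duplicate at 25 uM, and those passing a threshold such as 30% inhibition were run in concentration-response to a maximum of 50 uM. Enzyme activity was measured after 1 h by fluorescence following substrate/product mobility-shift separation.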
# [12] = target: human FYN Proto-Oncogene, Src family Tyrosine Kinase (Fyn), FYN (gene 2534) (UniProt P06241); test: NVS_ENZ_hFyn: NovaScreen (NVS) Enzymatic Assay for human FYN Proto-Oncogene, Src family Tyrosine Kinase (Fyn) (AID 2283161)
# Method in brief: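 Cell-free kinase activity read by fluorescence after mobility-shift separation of substrate and product, 1 h post-dose. Initial single concentration 25 uM in duplicate, then concentration-response follow-up; DMSO baseline.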
# [13] = target: human Colony Stimulating Factor 1 Receptor (CSF1R), CSF1R (gene 1436) (UniProt P07333); test: NVS_ENZ_hCSF1R: NovaScreen (NVS) Enzymatic Assay for human Colony Stimulating Factor 1 Receptor (CSF1R) (AID 2283150)
# Method in brief: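 Compounds screened in duplicate at 25 uM, then concentration-response (top 50 uM) for those passing threshold such as 30% inhibition; recombinant CSF1R activity measured 1 h post-dosing via fluorescent substrate/product mobility-shift separation, loss of signal versus DMSO.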
# [14] = target: human AKT serine/threonine Kinase 2 (AKT2), AKT2 (gene 208) (UniProt P31751); test: NVS_ENZ_hAKT2: NovaScreen (NVS) Enzymatic Assay for human AKT serine/threonine Kinase 2 (AKT2) (AID 2283141)
# Method in brief: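 Cell-free fluorescence/electrophoretic mobility shift readout of recombinant human AKT2 activity, 1 h after chemical dosing. Duplicate primary screen at 25 uM, then singleton concentration-response up to 50 uM; loss of signal versus DMSO baseline.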
# CDK2 (gene 1017) = CDK2 (gene 1017) (UniProt P24941); test: NVS_ENZ_hCDK2: NovaScreen (NVS) Enzymatic Assay for human Cyclin-Cependent Kinase 2 (CDK2) (AID 2283144)
# Method in brief: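 Compounds screened in duplicate at 25 uM, then in singleton concentration-response to a maximum of 50 uM, against recombinant CDK2; kinase activity read 1 hr after dosing by fluorescence with mobility-shift separation of substrate and product.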
# [15] = target: human Casein Kinase 1-delta (CK1D), CSNK1D (gene 1453) (UniProt P48730); test: NVS_ENZ_hCK1D: NovaScreen (NVS) Enzymatic Assay for human Casein Kinase 1-delta (CK1D) (AID 2283148)
# human Casein Kinase 1-delta (CK1D), CSNK1D (gene 1453), sequence (P48730 whole entry, looked up): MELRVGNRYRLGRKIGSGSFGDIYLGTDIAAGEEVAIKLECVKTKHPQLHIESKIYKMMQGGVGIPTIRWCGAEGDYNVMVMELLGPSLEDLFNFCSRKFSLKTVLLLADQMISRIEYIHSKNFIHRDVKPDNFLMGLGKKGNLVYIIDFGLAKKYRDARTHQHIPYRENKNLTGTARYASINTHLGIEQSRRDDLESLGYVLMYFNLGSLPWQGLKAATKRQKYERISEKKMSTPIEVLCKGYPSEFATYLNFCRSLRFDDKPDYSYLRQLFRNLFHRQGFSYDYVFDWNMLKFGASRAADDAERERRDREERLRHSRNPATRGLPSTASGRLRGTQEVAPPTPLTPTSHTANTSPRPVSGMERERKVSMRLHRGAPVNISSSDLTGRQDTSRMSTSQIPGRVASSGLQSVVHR
# Method in brief: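 Recombinant human CK1-delta, cell-free; fluorescent substrate with electrophoretic mobility-shift separation of product, read 1 h after dosing. Single 25 uM duplicate screen, then concentration-response up to 50 uM; loss of signal vs DMSO.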
# Caspase-3 (Homo sapiens) = Caspase-3 (Homo sapiens) (UniProt P42574); test: NVS_ENZ_hCASP3: NovaScreen (NVS) Enzymatic Assay for human Caspase 3 (CASP3) (AID 2283139)
# Method in brief: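 Single-concentration screening at 25 uM in duplicate, with concentration-response follow-up to a 50 uM maximum for chemicals passing the threshold. Caspase-3 (human, E. coli-expressed) activity was read as substrate fluorescence after 1 h, with loss of signal relative to DMSO.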
# [16] = target: human Caspase 8 (CASP8), CASP8 (gene 841) (UniProt Q14790); test: NVS_ENZ_hCASP8: NovaScreen (NVS) Enzymatic Assay for human Caspase 8 (CASP8) (AID 2283146)
# Method in brief: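 The primary screen tested compounds in duplicate at a single 25 uM concentration, with actives followed up in concentration series. Activity of recombinant (E. coli) protease was measured by fluorescence 1 h post-dose, as signal loss against DMSO.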
structure (smiles),measurement,setting,value
CCCOc1sc(C(=O)N2CCC(c3cc(CN)ccc3F)CC2)c(C)c1Br,AC50,[1],1.92 µM (active)
same,AC50,[2],14.4 µM (active)
same,AC50,[3],0.68 µM (active)
same,AC50,[4],4.17 µM (active)
same,AC50,[5],7.33 µM (active)
same,AC50,[6],8.81 µM (active)
O=[N+]([O-])c1ccc(O)cc1,outcome,[7],inactive
same,outcome,[3],inactive
Cc1oc(-c2ccccc2)nc1CCOc1ccc(C[C@H](Nc2ccccc2C(=O)c2ccccc2)C(=O)O)cc1,outcome,[2],inactive
same,outcome,[3],inactive
same,AC50,[8],8.25 µM (active)
same,AC50,[4],1.17 µM (active)
same,outcome,[9],inactive
same,AC50,[5],14.9 µM (active)
same,AC50,[10],10.6 µM (active)
C#C[C@]1(O)CC[C@H]2[C@@H]3CCC4=CC(=O)CC[C@@H]4[C@H]3CC[C@@]21C,AC50,[3],3.13 µM (active)
Nc1cccc2c(N)cccc12,AC50,[7],3.62 µM (active)
same,AC50,[1],6.16 µM (active)
same,AC50,[3],3.08 µM (active)
same,AC50,[11],3.13 µM (active)
same,AC50,[4],19.5 µM (active)
same,outcome,[10],inactive
CCC(=C(c1ccc(O)cc1)c1ccc(OCCN(C)C)cc1)c1ccccc1,AC50,[3],3.91 µM (active)
same,outcome,[11],inactive
same,AC50,[4],16.1 µM (active)
same,outcome,[12],inactive
CC[C@H](C)[C@@H](C(=O)O)n1sc2ccccc2c1=O,AC50,[3],13.4 µM (active)
Cc1cc(CCN2CCN(c3nsc4ccccc34)CC2)cc2c1NC(=O)CC2(C)C,outcome,[7],inactive
same,AC50,[1],10 µM (active)
same,AC50,[3],4.35 µM (active)
same,outcome,[13],inactive
same,AC50,[6],22.2 µM (active)
CCCCCCCCCCCCc1ccccc1S(=O)(=O)O,AC50,[1],5.06 µM (active)
same,AC50,[11],29.1 µM (active)
same,AC50,[4],2.23 µM (active)
same,AC50,[14],40.2 µM (active)
same,outcome,CDK2 (gene 1017),inactive
same,AC50,[15],17.4 µM (active)
same,AC50,[13],17.3 µM (active)
same,AC50,[10],38 µM (active)
O=C(OCCOCCOC(=O)c1ccccc1)c1ccccc1,AC50,[1],15.3 µM (active)
same,AC50,[3],7.94 µM (active)
Oc1cc2ccccc2c2ccccc12,AC50,[7],0.136 µM (active)
same,AC50,[1],0.235 µM (active)
same,AC50,[2],6.68 µM (active)
same,AC50,[3],0.872 µM (active)
same,AC50,[8],6.88 µM (active)
same,AC50,Caspase-3 (Homo sapiens),12.6 µM (active)
same,outcome,[9],inactive
same,outcome,[16],inactive
same,AC50,[6],14.1 µM (active)
Cc1cc(C)c(O)c(C)c1,outcome,[3],inactive
